10 compounds from PubChem BioAssay (NCATS) can be followed below.

Experiment [1] is described as follows: qHTS profiling for inhibitors of Plasmodium falciparum proliferation (AID 504749). Further: potency means the concentration at half of the fitted maximal effect.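 On activity, negative = inhibition: 0% = DMSO vehicle and full inhibition = artemisinin control.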 On all read-outs here: nearly all actives have a fitted effect of over 60% in size. The conditions noted are these: P. falciparum in erythrocytes, SYBR Green DNA, 72 h; for activity, negative = inhibition: at 28.7 µM (top of the series). The method in brief: (§1)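 SYBR Green fluorescence of parasite DNA, read after lysis and overnight dark incubation, measured growth over 72 h in erythrocyte culture at 0.3% parasitemia and 2.5% hematocrit. Data normalised to DMSO and 0.29 uM artemisinin, with plate-drift correction.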

Another experiment has as its system 3D7. The experiment is described as above. The conditions noted are these: P. falciparum in erythrocytes, SYBR Green DNA, 72 h; series mostly up to 28.7 µM. The method in brief: as §1
A further experiment deals with 7G8. The description is as above. The conditions noted are these: P. falciparum in erythrocytes, SYBR Green DNA, 72 h; series mostly up to 28.7 µM. In outline:
as §1

A further experiment relates to AA1029. Described as above. The settings on record: P. falciparum in erythrocytes, SYBR Green DNA, 72 h; series mostly up to 28.7 µM. The method in brief:
as §1

In a further experiment the test system is AS120. The description is as above. The conditions noted are these: P. falciparum in erythrocytes, SYBR Green DNA, 72 h; series mostly up to 28.7 µM. In outline:
as §1

The subject of the next experiment is ATS189. The description is as above. The conditions noted are these: P. falciparum in erythrocytes, SYBR Green DNA, 72 h; series mostly up to 28.7 µM. In outline:
as §1

The test system of the next experiment is ATS95. The description is as above. The settings on record: P. falciparum in erythrocytes, SYBR Green DNA, 72 h; series mostly up to 28.7 µM. In outline: as §1
A further experiment deals with C2A. Described as above. The conditions noted are these: P. falciparum in erythrocytes, SYBR Green DNA, 72 h; series mostly up to 28.7 µM. In outline: as §1
The subject of another experiment is CP185. The description is as above. The conditions noted are these: P. falciparum in erythrocytes, SYBR Green DNA, 72 h; series mostly up to 28.7 µM. The method in brief:
as §1

Another experiment relates to CP191. The description is as above. The settings on record: P. falciparum in erythrocytes, SYBR Green DNA, 72 h; series mostly up to 28.7 µM. The method in brief: as §1
A further experiment concerns CP192. The description is as above. The conditions noted are these: P. falciparum in erythrocytes, SYBR Green DNA, 72 h; series mostly up to 28.7 µM. In outline:
as §1

Another experiment relates to CP194. The experiment is described as above. The settings on record: P. falciparum in erythrocytes, SYBR Green DNA, 72 h; series mostly up to 28.7 µM. The method in brief:
as §1

Another experiment concerns CP201. The description is as above. The settings on record: P. falciparum in erythrocytes, SYBR Green DNA, 72 h; series mostly up to 28.7 µM. In outline:
as §1

The next experiment deals with CP203. The description is as above. The settings on record: P. falciparum in erythrocytes, SYBR Green DNA, 72 h; series mostly up to 28.7 µM. In outline:
as §1

The next experiment deals with CP211. Described as above. The settings on record: P. falciparum in erythrocytes, SYBR Green DNA, 72 h; series mostly up to 28.7 µM. The method in brief:
as §1

The subject of a further experiment is CP215. The description is as above. The settings on record: P. falciparum in erythrocytes, SYBR Green DNA, 72 h; series mostly up to 28.7 µM. The method in brief: as §1
The next experiment has as its system CP217. Described as above. The conditions noted are these: P. falciparum in erythrocytes, SYBR Green DNA, 72 h; series mostly up to 28.7 µM. The method in brief:
as §1

Experiment [2] in a line: qHTS drug screen for cell cycle checkpoint inhibitors in PARPi-resistant BRCA-mutant ovarian cancer cell lines. (AID 1963452; calls by dose curve; further: potency means the concentration at half of the fitted maximal effect). The conditions noted are these: PEO1/OlaR viability, CellTiter-Glo luminescence, 96 h; for Z-AUC: stronger effect = lower value. In outline:
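PEO1, PEO4 and PEO1/OlaR ovarian cancer cells, 600 per well, exposed 96 h at 37C to a dilution series. Viability read by CellTiter-Glo luminescence, normalized to DMSO and empty wells; activity summarized as Z-AUC.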
(In qHTS, concentration-response curves come from the screen itself.)

Experiment [3] concerns the target Nuclear receptor subfamily 1 group I member 2 (Homo sapiens) (UniProt O75469). Nature of the experiment: Dual reporter qHTS for antagonist of Pregnane X Receptor (hPXR) against the NCATS DSHEA and TCM libraries: Luminescence Readout (AID 1920060).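 Further: HepG2 cells carrying hPXR luciferase reporter stimulated with rifampicin at 2 µM; 0% is about no effect.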 The method in brief: (§2)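 In antagonist mode, 2 uM rifampicin was added to hPXR-Luc HepG2 cells alongside test substances, incubated 24 h at 37 C; luminescence gave reporter activity, and CellTiter-Fluor fluorescence (405/540 nm) gave viability.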

The nature of experiment [4]: Dual reporter qHTS for antagonist of Pregnane X Receptor (hPXR) against the NCATS DSHEA and TCM libraries: Fluorescence Readout (AID 1920061). Further: 0% is about no effect. In outline: as §2
[5] abbreviates: measured here: PEO1 parental Z-AUC.

Where “and” joins values, the source holds several entries; their conditions need not be identical. Equal values may be shown once. Results filed as inconclusive are left out. Calls of active or inactive are those of the source. Unless noted, the call rests on the fitted dose curve; in most records, active means well fitted curve in the direction sought with a large enough effect; inconclusive means small, poorly fitted or top-dose-only effect, or another doubt; inactive means no such curve, though single readings can be large; an effect the other way counts as inactive or inconclusive.

Nuclear receptor subfamily 1 group I member 2 (Homo sapiens), sequence (O75469 whole entry, looked up): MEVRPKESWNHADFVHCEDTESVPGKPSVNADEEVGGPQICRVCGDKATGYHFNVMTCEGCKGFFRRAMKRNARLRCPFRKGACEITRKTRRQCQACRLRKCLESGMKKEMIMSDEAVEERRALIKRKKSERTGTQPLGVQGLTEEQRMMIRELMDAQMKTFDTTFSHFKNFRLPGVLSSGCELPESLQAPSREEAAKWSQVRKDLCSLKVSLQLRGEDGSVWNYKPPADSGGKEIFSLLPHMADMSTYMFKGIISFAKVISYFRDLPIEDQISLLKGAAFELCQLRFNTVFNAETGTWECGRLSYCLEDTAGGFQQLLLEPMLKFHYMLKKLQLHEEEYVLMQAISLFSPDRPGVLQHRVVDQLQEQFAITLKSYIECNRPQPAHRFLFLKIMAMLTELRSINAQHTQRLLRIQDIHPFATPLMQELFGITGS

As for `CCCCCCCCCCCCCCCCCCOCC(O)CO` (stereo not given), the activity, negative = inhibition is 11.2% (inactive) in experiment [1] (parasite line A) and 11.4% (inactive) in experiment [1] (parasite line B). The Potency entry in the experiment with 3D7, in the experiment on 7G8, in the experiment on AA1029, in the experiment with AS120, in the experiment with ATS189 and in the experiment on ATS95 was “inactive” throughout. In addition, the Potency result in the experiment with C2A, with CP185, with CP191, in the experiment on CP192, with CP194 and in the experiment with CP201 was “inactive” each time. The Potency result in the experiment on CP203, in the experiment with CP211, in the experiment on CP215 and with CP217 was “inactive” each time.
As for `CC(=O)Nc1ccc(/C=N/NC(N)=S)cc1`, the activity, negative = inhibition in experiment [1] (parasite line A) was 9.12% (inactive) and 9.39% (inactive); in experiment [1] (parasite line B) it was 6.45% (inactive) and 8.83% (inactive). The Potency result with 3D7, in the experiment on 7G8, in the experiment with AA1029, in the experiment on AS120, with ATS189 and in the experiment on ATS95 was “inactive” each time. In addition, the Potency result in the experiment on C2A, in the experiment with CP185, in the experiment on CP191, with CP192, with CP194 and in the experiment on CP201 was “inactive” throughout. The Potency entry in the experiment with CP203, with CP211, with CP215 and in the experiment with CP217 was “inactive” in each case.
Consider `CC(O)CN(CCN(CC(C)O)CC(C)O)CC(C)O` (stereo not given), for which the activity, negative = inhibition in experiment [1] (parasite line A) is 7.8% (inactive); in experiment [1] (parasite line B), -1.51% (inactive). The Potency entry in the experiment with 3D7, in the experiment with 7G8, in the experiment on AA1029, in the experiment on AS120, in the experiment with ATS189 and in the experiment on ATS95 was “inactive” each time. Also, the Potency entry with C2A, in the experiment with CP185, with CP191, in the experiment with CP192, in the experiment with CP194 and in the experiment on CP201 was “inactive” throughout. Also, the Potency result in the experiment with CP203, in the experiment with CP211, in the experiment with CP215 and in the experiment on CP217 was “inactive” each time.
As to `CC(=O)O[C@@]12CO[C@@H]1C[C@H](O)[C@@]1(C)C(=O)[C@H](O)C3=C(C)[C@@H](OC(=O)[C@H](O)[C@@H](NC(=O)OC(C)(C)C)c4ccccc4)C[C@@](O)([C@@H](OC(=O)c4ccccc4)[C@H]21)C3(C)C`, the Potency in experiment [2] is 0.0087 µM (active). Further, the Z-AUC in experiment [2] (setting [5]) was -2.65; in experiment [2] (measured here: PEO4 Z-AUC), -3.1.
`O=C(O)CC(O)C(=O)O` (stereo not given): the activity, negative = inhibition in [1] (parasite line A) is 10.4% (inactive); in experiment [1] (parasite line B) it was 3.5% (inactive). Further, the Potency entry in the experiment on 3D7, in the experiment with 7G8, in the experiment with AA1029, with AS120, in the experiment with ATS189 and with ATS95 was “inactive” in each case. Also, the Potency result in the experiment on C2A, with CP185, in the experiment on CP191, in the experiment with CP192, with CP194 and with CP201 was “inactive” in each case. Moreover, the Potency result in the experiment on CP203, with CP211, in the experiment with CP215 and in the experiment with CP217 was “inactive” throughout.
In the case of `NC(N)=NCCC[C@H](N)C(=O)O`, the compound was called inactive in experiment [3] and in [4].
In the case of `Cc1c(O)cccc1C(=O)N[C@@H](CSc1ccccc1)[C@H](O)CN1C[C@H]2CCCC[C@H]2C[C@H]1C(=O)NC(C)(C)C`, the Z-AUC in [2] is -0.819 (inactive); in [2] (setting [5]) it was -0.979; in experiment [2] (measured here: PEO4 Z-AUC) it was -1.07. Further, the figures for the Potency (in experiment [1] (parasite line B); in the experiment on 3D7; in the experiment on AS120) were 7.94 µM (active), 12.6 µM (active) and 10 µM (active), respectively. Besides, the Potency result in the experiment on C2A, in the experiment with CP185, in the experiment on CP192 and in the experiment with CP211 was “inactive” each time.
With `CC1=C(C/C=C(\C)CCC[C@H](C)CCC[C@H](C)CCCC(C)C)C(=O)c2ccccc2C1=O`, the result in experiment [3] and in [4] was inactive.
Take `CCN(CC)CCNC(=O)c1c(C)[nH]c(/C=C2\C(=O)Nc3ccc(F)cc32)c1C`: the results for the Z-AUC in experiment [2], in experiment [2] (setting [5]) and in experiment [2] (measured here: PEO4 Z-AUC) were -0.535 (inactive), -0.162 and -0.0779, respectively. Besides, the Potency in experiment [1] (parasite line A) was 6.31 µM (active); in experiment [1] (parasite line B), 8.91 µM (active); with 3D7 it was 8.91 µM (active); with 7G8, 3.98 µM (active); in the experiment with AA1029, 8.91 µM (active); with AS120, 7.08 µM (active). In addition, the Potency with ATS189 is 8.91 µM (active); in the experiment with ATS95, 7.08 µM (active); in the experiment with C2A, 11.2 µM (active); in the experiment with CP185, 7.08 µM (active); in the experiment with CP191, 7.94 µM (active); in the experiment with CP203 it was 10.7 µM (active). In addition, the values for the Potency with CP211 and in the experiment with CP217 were 10.7 µM (active) and 11.2 µM (active), respectively.
With `O=C(O)c1ccccc1O`, the outcome in experiment [3] and in [4] was inactive. In addition, the values for the activity, negative = inhibition in [1] (parasite line A) and in [1] (parasite line B) were 0.135% (inactive) and 11.3% (inactive), respectively. For the same compound, the Potency entry in the experiment with 3D7, in the experiment with 7G8, in the experiment on AA1029, in the experiment with AS120, in the experiment on ATS189 and in the experiment with ATS95 was “inactive” in each case. Also, the Potency result with C2A, in the experiment on CP185, in the experiment on CP191, in the experiment on CP192, in the experiment on CP194 and in the experiment with CP201 was “inactive” throughout. The Potency result in the experiment with CP211, with CP215 and with CP217 was “inactive” each time.
